According to PubChem BioAssay (EPA / NIEHS):
Where “and” joins values, the source holds several entries; their conditions need not be identical. Equal entries are not always repeated. Records with an inconclusive call do not appear. A structure can be active in one record and inactive in another. Calls of active or inactive are those of the source. Rule for the calls, unless noted: active = hit-call score of the fitted dose curve at least 0.9, where 1 is the maximum; inactive = score below 0.9.

How the values were obtained:
[1] = CCTE_Shafer_MEA_dev_LDH: CCTE's Lactate Dehydrogenase Assay for Cytotoxicity in the Neural Network Formation Assay, Shafer Lab (AID 2284068; active = hit-call score of the fitted dose curve at least 0.9, where 1 is the maximum;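 note: exposure for twelve days from plating with re-dosing on DIV 5 and 9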)
In short: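 Cytotoxicity companion to network-formation recordings: rat cortical neurons received compound over 12 days of development, re-dosed at DIV 5 and 9 feeds. Viability was inferred from LDH enzyme activity relative to DMSO.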

[2] = CCTE_Shafer_MEA_acute_AB: CCTE's Alamar Blue Assay for Cytotoxicity in the Neural Acute Assay, Shafer Lab (AID 2284069; active = hit-call score of the fitted dose curve at least 0.9, where 1 is the maximum;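 note: active compounds lower the viability signal compared with DMSO wells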)
In short: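 Metabolic activity in chemically exposed rat cortical neurons (MEA cultures, day 13/15 post-plating) measured via CellTiter Blue resazurin reduction, 544/590 nm fluorescence; fitted relative to DMSO, with signal loss indicating reduced viability.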

[3] = CCTE_Shafer_MEA_acute_LDH: CCTE's Lactate Dehydrogenase Assay for Cytotoxicity in the Neural Acute Assay, Shafer Lab (AID 2284086; active = hit-call score of the fitted dose curve at least 0.9, where 1 is the maximum;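 note: active means LDH release rises above DMSO vehicle level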)
In short: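 Primary rat cortical neurons on 48-well MEA plates, treated on day 13 or 15 post-plating. After the 40-min recording with compound, medium LDH release was read by absorbance at 490 nm. Gain of signal was fitted against DMSO negative control.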

[4] = CCTE_Shafer_MEA_dev_mutual_information_norm: CCTE's Neural Network Formation Assay for Mutual Information Normalization, Shafer Lab (AID 2284091);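 for AC50: mutual information between electrodes summarised as area under curve across four recording days; potency is for a decrease in mutual information relative to DMSO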
In short: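 Primary rat cortical neurons on PEI-coated 48-well MEA plates, 1.5 x 10^5 cells/well, exposed from day 0 through day 12 with re-dosing at DIV 5 and 9. Mutual information between electrodes recorded days 5, 7, 9, 12; trapezoidal AUC, loss-of-signal fit versus DMSO.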

[5] = CCTE_Shafer_MEA_dev_correlation_coefficient_mean: CCTE's Neural Network Formation Assay for Mean Correlation Coefficient, Shafer Lab (AID 2284093);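 for AC50: well mean pairwise spike train correlation integrated as AUC over recording days 5 to 12; potency fitted for loss of correlation relative to DMSO vehicle wells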
In short: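 Read-out: well-mean correlation coefficient of spike trains between electrode pairs, collapsed over four recording days as trapezoidal area-under-the-curve. Developing rat cortical neuron networks grown on MEAs received test chemical continuously from plating.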

[6] = IUF_NPC1b_proliferation_BrdU_72hr: Leibniz Research Institute for Environmental Medicine (IUF) 72-hour Neural Progenitor Cell Bromodeoxyuridine (BrdU) Proliferation Assay (NPC1b) (AID 2284207)
In short: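 BrdU luminescence ELISA quantified DNA synthesis over the last 16 h of a 72 h exposure, fitted against DMSO. Primary hNPC spheres from gestational week 16-19 cortex grown with EGF/FGF at 37C, pH 7.2-7.6.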

[7] = IUF_NPC1a_proliferation_area_72hr: Leibniz Research Institute for Environmental Medicine (IUF) 72-hour Neural Progenitor Cell Proliferation Area Assay (NPC1a) (AID 2284208)
In short: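 Single 0.25–0.35 mm human fetal neural progenitor spheres in proliferation medium with EGF and FGF, exposed 72 h from plating without renewal at 37C, pH 7.2-7.6. Sphere area growth measured by automated phase-contrast imaging, relative to DMSO.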

[8] = IUF_NPC1_viability_72hr: Viability Assessment at 72 hours in the Leibniz Research Institute for Environmental Medicine (IUF) Neural Progenitor Cell Proliferation Assay (NPC1) (AID 2284209)
In short: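 Human fetal-cortex neural progenitor spheres (0.25–0.35 mm, one per well) grown in EGF/FGF proliferation medium at 37C, pH 7.2-7.6, exposed 72 h without renewal; viability read as alamar blue resazurin-to-resorufin fluorescence relative to DMSO.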

[9] = CCTE_Mundy_HCI_Cortical_Synap_Neur_Matur_NeuriteSpotCountPerNeuriteLength: CCTE's Synaptogenesis and Neurite Maturation Assay in rat cortical cells for Neurite Spot Count per Neurite Length, Mundy Lab (AID 2284210)
In short: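 Rat primary cortical cultures, AraC added at DIV 5 to suppress glia; chemical exposure from DIV 7 to DIV 12. Fixed cells stained for MAP2 and synaptophysin plus Hoechst; synaptophysin puncta per neurite length quantified by high-content imaging, relative to DMSO.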

[10] = CCTE_Mundy_HCI_Cortical_NOG_NeuriteLength: CCTE's Neurite Outgrowth Assay in rat cortical cells for Neurite Length, Mundy Lab (AID 2284213);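 for AC50: neurites imaged about 48 to 50 h after chemical exposure began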
In short: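 Neurite length was read by high-content imaging of βIII-tubulin-labelled neurites in rat primary cortical cultures. Activity was fitted relative to DMSO.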

[11] = CCTE_Mundy_HCI_Cortical_Synap_Neur_Matur_NeuriteLength: CCTE's Synaptogenesis and Neurite Maturation Assay in rat cortical cells for Neurite Length, Mundy Lab (AID 2284214)
In short: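 Rat primary cortical cells were plated, treated with AraC at DIV 5 to arrest glial growth, then chemical-dosed with media change at DIV 7 through DIV 12. Fixed cells stained for MAP2, synaptophysin and Hoechst; neurite length quantified by high-content imaging.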

[12] = CCTE_Mundy_HCI_Cortical_Synap_Neur_Matur_NeuriteSpotCountPerNeuron: CCTE's Synaptogenesis and Neurite Maturation Assay in rat cortical cells for Neurite Spot Count per Neuron Count, Mundy Lab (AID 2284215)
In short: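 Rat primary cortical cultures given AraC at DIV 5, dosed from DIV 7 to DIV 12 with media change. Fixed, stained for MAP2, synaptophysin and Hoechst; neurite-associated synaptophysin puncta per neuron quantified by high-content imaging versus DMSO.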

DIO3 (gene 1735) = assay: CCTE_GLTED_hDIO3: CCTE's human Deiodinase 3 (DIO3) Inhibition Assay, Great Lakes Toxicology and Ecology Division (GLTED) Lab (AID 2284055; active = hit-call score of the fitted dose curve at least 0.9, where 1 is the maximum;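 note: potency is for inhibition seen as loss of released iodide signal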)
In short: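 Cell-free assay with human DIO3 enzyme produced by adenovirus expression; enzyme incubated with test chemical for 3 hours. Liberated iodide then measured by Sandell-Kolthoff absorbance; loss of signal versus DMSO baseline indicates inhibition, run in triplicate.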

[13] = CCTE_Shafer_MEA_dev_AB: CCTE's Alamar Blue Assay for Cytotoxicity in the Neural Network Formation Assay, Shafer Lab (AID 2284083; active = hit-call score of the fitted dose curve at least 0.9, where 1 is the maximum;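 note: twelve days of exposure from plating with re-dosing on DIV 5 and 9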)
In short: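 Fluorescent resazurin reduction serves as the viability read-out, with DMSO as negative control and baseline. Cells were primary rat cortical neurons grown on MEA plates and dosed from day 0 to day 12, treatment renewed on DIV 5 and 9.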

[14] = UKN5_HCS_SBAD2_cell_viability: Viability Assessment in the University of Konstanz (UKN) Leist Lab Neurite Outgrowth Assay in human iPSC-derived immature Dorsal Root Ganglia Neurons (UKN5) (AID 2284056)
In short: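 iPSC-derived immature peripheral neurons (SBAD2) seeded on Matrigel with CHIR99021, SU5402 and DAPT, dosed 1 h later for 24 h. Viability from Hoechst H-33342 and calcein-AM live staining, high-content imaging; bidirectional fit versus DMSO.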

[15] = UKN5_HCS_SBAD2_neurite_outgrowth: University of Konstanz (UKN) Leist Lab Neurite Outgrowth Assay in human iPSC-derived immature Dorsal Root Ganglia Neurons (UKN5) (AID 2284070); conditions: actives raise or lower the signal
In short: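 Human iPSC-derived immature DRG neurons (SBAD2) on Matrigel with CHIR99021 (1.5 uM), SU5402 (5 uM), DAPT (5 uM); compounds added 1 h post-seeding for 24 h. Calcein-AM neurite area imaged; bidirectional fit vs DMSO.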

[16] = UKN2_HCS_IMR90_neural_migration: University of Konstanz (UKN) Leist Lab Neural Crest Cell Migration Assay in human induced IMR90 Pluripotent Stem Cells (UKN2) (AID 2284204); conditions: actives raise or lower the signal
In short: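 iPSC-derived IMR90 neural crest cells seeded around stoppers on PLO/laminin/fibronectin; migration started in N2-S medium with EGF/FGF, compounds added after 24 h for 24 h. Migration into cell-free area imaged after calcein-AM/Hoechst staining; bidirectional fit versus DMSO.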

[17] = UKN4_HCS_LUHMES_neurite_outgrowth: University of Konstanz (UKN) Leist Lab Neurite Outgrowth Assay in human LUHMES cells (UKN4) (AID 2284206); conditions: actives raise or lower the signal
In short: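 LUHMES neuronal precursors differentiated 2 days, replated without cAMP/GDNF, then exposed to chemicals for 24 h. Neurite area imaged by high-content microscopy after calcein-AM staining; Hoechst H-33342 marks viability. Bidirectional fit versus DMSO.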

[18] = CCTE_Mundy_HCI_Cortical_Synap_Neur_Matur_BPCount: CCTE's Synaptogenesis and Neurite Maturation Assay in rat cortical cells for Branch Point Count, Mundy Lab (AID 2284211)
In short: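 Branch point number is quantified by automated imaging of fluorescently labelled neurites and synapses in rat primary cortical neurons exposed from DIV 7 to DIV 12. Activity is analysed relative to DMSO negative control.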

[19] = CCTE_Mundy_HCI_Cortical_NOG_NeuriteCount: CCTE's Neurite Outgrowth Assay in rat cortical cells for Neurite Count, Mundy Lab (AID 2284212);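 note: cells fixed about two days after chemical exposure began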
In short: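 Neurite number per cell from high-content imaging of betaIII-tubulin immunostaining, with Hoechst nuclear counterstain.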

Measured: AC50

CC(C)(c1ccc(O)cc1)c1ccc(O)cc1
inactive: [1] | [2] | [3] | [4] | [5] | [7] | [8] | [9] | [10]
active: [4] 1.95 µM | [6] 4.92 µM | [11] 50 µM | [12] 50 µM

CC(C)CCCCCCc1ccc(O)cc1
inactive: [2] | [3]
active: DIO3 (gene 1735) 18.8 µM

CCCN(CCC)c1c([N+](=O)[O-])cc(C(F)(F)F)c(N)c1[N+](=O)[O-]
inactive: [3]
active: DIO3 (gene 1735) 21.4 µM

CCNc1nc(N)nc(Cl)n1
inactive: [2] | [3]

CCCCOCCOCCOCc1cc2c(cc1CCC)OCO2
inactive: [13] | [4] | [5]
active: [1] 15.3 µM

S=C([S-])NCCNC(=S)[S-].[Mn+2]
active: [14] 7.5 µM | [15] 4.28 µM | [16] 14.2 µM | [17] 2.16 µM
not listed: [2] | [3] | DIO3 (gene 1735) | [18] | [19]
inactive: all other assays above

O=C(Nc1ccc([N+](=O)[O-])cc1Cl)c1cc(Cl)ccc1O
inactive: [2] | [3]

COCCO
inactive: [1] | [4] | [5]

O=C(O)c1ccccc1
not listed: DIO3 (gene 1735) | [13] | [14] | [15] | [16] | [17]
inactive: all other assays above

CCCCC(CC)CN1C(=O)C2C3C=CC(C3)C2C1=O (stereo not given)
inactive: [1] | [2] | [13] | [3] | [4] | [5]

CC1(C)C(C=C(Cl)Cl)C1C(=O)OCc1cccc(Oc2ccccc2)c1 (stereo not given)
inactive: [3] | [9]
active: [1] 22.6 µM and 9.58 µM | [13] 26.4 µM and 14.7 µM | [4] 15 µM and 5.01 µM | [5] 15 µM and 5.33 µM | [18] 8.52 µM | [19] 78.2 µM | [10] 83.7 µM | [11] 8.65 µM | [12] 8.69 µM

O=C(c1ccccc1)C1CCCCC1
inactive: [2] | [3]

O=C(c1ccc(O)cc1O)c1ccc(O)cc1O
inactive: [2] | [3]

CC(=O)S[C@@H]1CC2=CC(=O)CC[C@]2(C)[C@H]2CC[C@@]3(C)[C@@H](CC[C@@]34CCC(=O)O4)[C@H]12
active: DIO3 (gene 1735) 100 µM

N#CSCSc1nc2ccccc2s1
inactive: [2] | [3]

Oc1ccc(C(c2ccc(O)cc2)C(Cl)(Cl)Cl)cc1
active: DIO3 (gene 1735) 143 µM
inactive: [1] | [13] | [3] | [4] | [5]

CCOC(=O)C(C)Oc1ccc(Oc2nc3ccc(Cl)cc3o2)cc1 (stereo not given)
active: DIO3 (gene 1735) 15.3 µM

COC(=O)c1ccccc1C(=O)O
inactive: [2]

C#CCOC(=O)[C@@H](C)Oc1ccc(Oc2ncc(Cl)cc2F)cc1
active: [13] 10.1 nM | [7] 26.6 µM
not listed: [3] | DIO3 (gene 1735) | [14] | [15] | [17]
inactive: all other assays above

C=CCOC(Cn1ccnc1)c1ccc(Cl)cc1Cl (stereo not given)
inactive: [2] | [3]

CCCCCOC(=O)COc1cc(N2C(=O)C3=C(CCCC3)C2=O)c(F)cc1Cl
active: DIO3 (gene 1735) 100 µM

S=C(S)NCCNC(=S)S.[Mn+2].[S-]C([S-])=NCCN=C([S-])[S-].[Zn+2]
active: DIO3 (gene 1735) 43.6 µM | [15] 15 µM
not listed: [2] | [3] | [16] | [17]
inactive: all other assays above

CSC(=O)c1cccc2nnsc12
active: [6] 0.796 µM
not listed: [1] | [2] | DIO3 (gene 1735) | [14] | [15] | [16] | [17]
inactive: all other assays above

CC(C)(C)[C@@H](O)[C@@H](Cc1ccc(Cl)cc1)n1cncn1
inactive: [2] | [3]

CCN(CC)C(=O)c1cccc(C)c1
active: [6] 92.7 µM
not listed: [1] | [2] | [3] | DIO3 (gene 1735) | [13] | [14] | [15] | [17]
inactive: all other assays above

Cc1nn(C)c(Oc2ccccc2)c1C=NOCc1ccc(C(=O)OC(C)(C)C)cc1
inactive: [2] | [3] | [8]
active: [1] 0.002 µM | [13] 9.23 nM | [4] 0.00128 µM | [5] 2.29 nM | [16] 6.55 µM | [6] 5.15 µM | [7] 0.0215 µM | [9] 0.00339 µM | [18] 0.00291 µM | [19] 0.0196 µM | [10] 0.0155 µM | [11] 0.00265 µM | [12] 0.00181 µM

OB(O)O
inactive: [2] | [13] | [3] | [4] | [5]

CCCN(CCC)C(=O)SCC
not listed: [2] | [3] | DIO3 (gene 1735) | [14] | [15] | [17] | [19]
inactive: all other assays above
